Format in all cases: functional
Experiment [1] deals with Solute carrier family 2, facilitated glucose transporter member 1 (Homo sapiens) (UniProt P11166). Briefly: ST_JUDE_LEISH: Cytotoxicity at 2uM final concentration against transgenic Leishmania Mexicana promastigotes LmGLUT1 that are glucose transport deficient and complemented with the human glucose transporter GLUT1. Activity is measured by DNA content using SYBR green in vitro.

Experiment [2] concerns the target Hexose transporter 1 (Plasmodium falciparum) (UniProt O97467). The experiment can be described thus: ST_JUDE_LEISH: Cytotoxicity at 2uM final concentration against transgenic Leishmania Mexicana promastigotes LmPfHT that are glucose transport deficient and complemented with the Plasmodium falciparum hexose transporter. Activity is measured by DNA content using SYBR green in vitro.

In experiment [3] the target is Glucose transporter (Leishmania mexicana) (UniProt O61059). Briefly: ST_JUDE_LEISH: Cytotoxicity at 2uM final concentration against transgenic Leishmania Mexicana promastigotes LmGT2 that are glucose transport deficient and complemented with the L. Mexicana glucose transporter 2. Activity is measured by DNA content using SYBR green in vitro.

Solute carrier family 2, facilitated glucose transporter member 1 (Homo sapiens), sequence (P11166 whole entry): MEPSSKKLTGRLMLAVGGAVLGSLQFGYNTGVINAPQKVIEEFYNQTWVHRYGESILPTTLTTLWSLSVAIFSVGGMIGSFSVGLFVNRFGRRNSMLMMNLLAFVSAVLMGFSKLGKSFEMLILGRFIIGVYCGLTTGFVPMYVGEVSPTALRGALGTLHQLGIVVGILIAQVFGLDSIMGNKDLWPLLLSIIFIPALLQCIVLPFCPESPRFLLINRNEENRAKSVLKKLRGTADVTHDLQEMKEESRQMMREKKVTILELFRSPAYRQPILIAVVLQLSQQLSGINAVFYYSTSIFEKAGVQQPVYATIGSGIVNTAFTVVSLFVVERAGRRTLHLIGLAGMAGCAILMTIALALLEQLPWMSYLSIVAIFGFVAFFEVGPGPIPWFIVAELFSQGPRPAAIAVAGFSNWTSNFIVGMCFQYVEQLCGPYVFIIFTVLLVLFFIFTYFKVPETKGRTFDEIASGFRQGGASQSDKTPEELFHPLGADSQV

What is called inhibition is the drop in the measured response relative to a control, in per cent. `Cc1ccc(-n2c(C)cc(C(=O)CN3C(=O)NC(Cc4ccccc4)C3=O)c2C)cc1` (stereo unspecified): the inhibition in experiment [1] is 0.81%; in experiment [2], -1.87%; in experiment [3], 0.55%.

Turning to `O=[N+]([O-])c1cccc(CNCC2CCC(CNCc3cccc([N+](=O)[O-])c3)CC2)c1` (stereo unspecified), the figures for the inhibition in experiment [1], in experiment [2] and in experiment [3] were 2.25%, -2.59% and 1.26%, respectively.

Consider `COc1cc2nc(N3CCC(CNC(=O)c4ccc(NC(=O)c5ccc(Cl)cc5)cc4)CC3)nc(N)c2cc1OC`, for which the inhibition in experiment [1] amounted to 0.04%; in experiment [2], 0.98%; in experiment [3], 0.86%.

Turning to `Cc1ccc(C2CC(c3cccs3)=NN2C(=O)c2ccc(Br)o2)cc1` (stereo unspecified), the inhibition in experiment [1] was determined as 3.24%; in experiment [2], 1.47%; in experiment [3], 2.89%.

For the compound `O=C(/C=C/c1ccc(Cl)cc1)NCCCCCN1CCCC(C(=O)Nc2ccc(Cl)c(Cl)c2)C1` (stereo unspecified), the inhibition in experiment [1] came out at 0.22%; in experiment [2], 1.61%; in experiment [3] it was 1.59%.

For the compound `CC(C)[C@H](NC(=O)c1ccc(O)c(-c2ccc(Cl)c(Cl)c2)c1)C(=O)NCCN1CCOCC1`, the inhibition came to 2.3% in experiment [1], 4.31% in experiment [2] and 4.06% in experiment [3].

On to `CC(C)CN(Cc1c(O)ccc2[nH]c(-c3ccc(F)cc3F)nc12)CC(C)C`, for which the inhibition stood at 11.1% in experiment [1], 10.8% in experiment [2] and 5.69% in experiment [3].

For the compound `Cc1cc(NC(=O)NCCN2CCC(NS(=O)(=O)c3ccccc3Cl)C2)c2ccccc2n1` (stereo unspecified), the inhibition in experiment [1] is -2.1%; in experiment [2], 1.02%; in experiment [3], 8.99%.

Take `COc1ccc(-c2cc3nc4c(c(NCCCn5ccnc5)n3n2)CCCC4)cc1`: the inhibition in experiment [1] stood at 1.31%; in experiment [2], 1.92%; in experiment [3] it was 2.25%.

For `COc1ccc(NC(=O)c2ccc(Br)c(C)c2)cc1N1CCN(CCCc2c[nH]c3ccccc23)CC1`, the inhibition was -0.69% in experiment [1], -0.68% in experiment [2] and -0.4% in experiment [3].

Take `CNC(=O)c1cc(Nc2nnc(-c3ccc(C)c(S(=O)(=O)NC4CCCCC4)c3)c3ccccc23)ccc1OC`: the inhibition stood at 4% in experiment [1], 3.11% in experiment [2] and 4.93% in experiment [3].

In the case of `Cc1ccc2c(=NN=Cc3ccc(Cl)cc3)cc(C)[nH]c2c1`, the inhibition was determined as 4.64% in experiment [1], 4.7% in experiment [2] and 2.66% in experiment [3].

`N#CCCN1CCN(Cc2ccc(-c3cccc(-c4nc5cc(F)ccc5[nH]4)c3)cc2)CC1`: the inhibition in experiment [1] was 2.61%; in experiment [2], 2.18%; in experiment [3] it was 3.17%.

Turning to `COc1ccc(C2C(C(=O)Nc3cc(OC)c(OC)c(OC)c3)c3cc(OC)c(OC)cc3C(=O)N2C)cc1` (stereo unspecified), the values for the inhibition in experiment [1], in experiment [2] and in experiment [3] were 1.9%, 1.7% and 2.37%, respectively.

As for `O=C(O)c1cccnc1Sc1ccc(Cl)cc1`, the inhibition in experiment [1] is -0.75%; in experiment [2] it was -0.76%; in experiment [3], -0.47%.

Take `CCC(C)Oc1ccc(CCCON2C(N)=NC(N)=NC2(C)C)cc1` (stereo unspecified): the inhibition in experiment [1] turned out to be 12.6%; in experiment [2] it was 20.2%; in experiment [3] it was 13.8%.

With `CCC[C@@H](/C=N/N(C)C(=O)OC(C)(C)C)NC(=O)[C@H](CC(C)C)NC(=O)c1cc2cccc(OC)c2o1`, the inhibition amounted to 3.02% in experiment [1], 3.92% in experiment [2] and 0.27% in experiment [3].

`CN(C(=O)c1ccccc1)C1c2cc(C#N)ccc2OC(C)(C)C1O` (stereo unspecified): the inhibition in experiment [1] was 0.42%; in experiment [2], 0.76%; in experiment [3] it was 0.38%.

For the compound `Fc1ccccc1COc1ccc(Nc2ncnc3ccc(I)cc23)cc1Cl`, the inhibition in experiment [1] turned out to be 18.2%; in experiment [2] it was 9.09%; in experiment [3] it was 4.67%.

`O=C(CCNc1ccnc(NCCc2ccc(F)cc2)n1)Nc1ccccc1`: the results for the inhibition in experiment [1], in experiment [2] and in experiment [3] were 3.86%, 4.56% and 3.24%, respectively.

Take `CC(C)(C)c1ccc(CN2CCC(CNC(=O)c3cc(-c4cccc(C(F)(F)F)c4)cs3)C2)cc1` (stereo unspecified): the results for the inhibition in experiment [1], in experiment [2] and in experiment [3] were -1.18%, -0.44% and -5.97%, respectively.

As for `O=c1cc(NCCCNCc2cc(Cl)cc(Cl)c2OCc2ccccc2)[nH]c2ccccc12`, the results for the inhibition in experiment [1], in experiment [2] and in experiment [3] were 5.54%, 2.83% and 4.41%, respectively.

`Cc1cccc2nc(-c3ccc(-c4ccc(CN5CCN(C6CCN(C)CC6)CC5)cc4)s3)[nH]c12`: the inhibition in experiment [1] was 0.65%; in experiment [2], 1.2%; in experiment [3], -2.96%.

On to `Cc1ccc2[nH]c(C)cc(=NN=Cc3cccc(Cl)c3)c2c1`, for which the inhibition in experiment [1] turned out to be 2.87%; in experiment [2], 0.92%; in experiment [3], 2.31%.

In the case of `CC[C@H](NC(=O)c1c(CCCN2CCN(c3ccccc3)CC2)c(-c2ccccc2)nc2cc(O)ccc12)c1ccccc1`, the inhibition in experiment [1] is 7.88%; in experiment [2], 6.19%; in experiment [3], 10.9%.

For `O=C1CCCN1CCCNCc1cccc(-c2ccc(-c3nc4cc(C(F)(F)F)ccc4[nH]3)s2)c1`, the inhibition in experiment [1] came to 4.12%; in experiment [2], 3.19%; in experiment [3], 4.33%.

In the case of `Cc1cccc2nc(-c3ccc(-c4ccc(CN5CCN(CC6CCCN(C)C6)CC5)cc4)s3)[nH]c12` (stereo unspecified), the inhibition in experiment [1] worked out at 8.45%; in experiment [2], 21.1%; in experiment [3], 8.04%.

On to `O=c1cc(NCCCNCc2ccc(C(F)(F)F)c(F)c2)[nH]c2ccccc12`, for which the inhibition is 0.24% in experiment [1], 0.58% in experiment [2] and -0.68% in experiment [3].

On to `O=C(/C=C/c1ccc(I)cc1)NCCCCCN1CCC(c2c[nH]c3ccccc23)CC1`, for which the inhibition in experiment [1] came out at 3.43%; in experiment [2], 1.79%; in experiment [3] it was 2.95%.

Regarding `CCC(C)C(COC(=O)c1cc(OC)c(OC)c(OC)c1)N(C)CCN(C)C(COC(=O)c1cc(OC)c(OC)c(OC)c1)C(C)CC` (stereo unspecified), the inhibition was 1.76% in experiment [1], 1.28% in experiment [2] and -0.47% in experiment [3].

For `CC(=NNc1nc2ccccc2s1)c1ccccn1`, the results for the inhibition in experiment [1], in experiment [2] and in experiment [3] were 7.41%, 17.9% and 3.21%, respectively.

In the case of `Cc1nc(N)nc(N)c1CCCOc1ccccc1Cl`, the inhibition in experiment [1] worked out at 13.2%; in experiment [2], 27.9%; in experiment [3], 5.78%.

As for `COC(=O)c1ccc(NC(=O)c2ccc(CCN3CCC(c4nc(COCC(F)(F)F)c(-c5ccc(F)cc5)o4)CC3)cc2)cc1`, the inhibition in experiment [1] was found to be 3.21%; in experiment [2], 3.11%; in experiment [3] it was 2.38%.

As to `O=C(NCCCCN1CCC(c2ccc([N+](=O)[O-])cc2)CC1)c1ccc(NC(=O)c2ccc(Cl)cc2)cc1`, the inhibition in experiment [1] turned out to be 4.18%; in experiment [2], 1.35%; in experiment [3], 4.06%.

`COc1cc(NCC(C)CNCc2cn(Cc3ccccc3)c3ccccc23)nc2ccccc12` (stereo unspecified): the inhibition in experiment [1] stood at 3.78%; in experiment [2] it was 6.19%; in experiment [3], 6.44%.

On to `CCC(C)Oc1ccc2nc(N)nc(N)c2c1Cl` (stereo unspecified), for which the inhibition in experiment [1] was 41.2%; in experiment [2], 55.9%; in experiment [3], 30%.

For the compound `Cc1cccc(NC(=O)Nc2cccc(-c3ccc(-c4nc5cc(C(F)(F)F)ccc5[nH]4)cc3)c2)c1`, the inhibition in experiment [1] was found to be 5.86%; in experiment [2] it was 2.01%; in experiment [3], 1.66%.

The record behind these values is ChEMBL document CHEMBL3433997, “St. Jude Leishmania screening dataset” (2016).
